From PubChem BioAssay (Tox21) come the findings set out here.

Several values for one entry are separate records, joined by “and”; a condition that tells them apart may be missing. Equal entries are not always repeated. Records with an inconclusive call do not appear. Values without a mark were called inactive. Activity calls are given as the source filed them. Calls come from the whole dose curve; as a rule, active = well fitted curve in the direction sought with a large enough effect in the repeat runs; inconclusive = weak or mixed curves; inactive = no such curve, though single readings can be large; an effect the other way counts as inactive or inconclusive.
% is set by controls: 0 for no effect and ±100 for the full control effect; potency is the fitted concentration of half-maximal effect.

Chain of Cytochrome P450 2D6 (Homo sapiens) (P10635 whole entry, looked up): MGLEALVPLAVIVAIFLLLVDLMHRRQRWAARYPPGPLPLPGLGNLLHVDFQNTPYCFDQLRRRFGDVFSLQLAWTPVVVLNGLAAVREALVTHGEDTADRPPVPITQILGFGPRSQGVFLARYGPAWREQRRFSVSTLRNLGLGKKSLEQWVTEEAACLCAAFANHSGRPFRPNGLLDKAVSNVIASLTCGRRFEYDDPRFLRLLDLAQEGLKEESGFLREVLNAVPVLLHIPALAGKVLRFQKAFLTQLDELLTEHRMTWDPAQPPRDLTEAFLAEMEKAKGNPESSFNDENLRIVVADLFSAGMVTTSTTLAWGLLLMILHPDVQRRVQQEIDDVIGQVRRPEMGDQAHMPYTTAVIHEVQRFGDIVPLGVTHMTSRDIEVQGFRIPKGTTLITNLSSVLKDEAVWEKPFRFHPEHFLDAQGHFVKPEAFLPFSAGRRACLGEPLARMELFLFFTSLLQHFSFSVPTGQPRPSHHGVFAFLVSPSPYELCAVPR
Chain of Cytochrome P450 2C19 (Homo sapiens) (P33261 whole entry, looked up): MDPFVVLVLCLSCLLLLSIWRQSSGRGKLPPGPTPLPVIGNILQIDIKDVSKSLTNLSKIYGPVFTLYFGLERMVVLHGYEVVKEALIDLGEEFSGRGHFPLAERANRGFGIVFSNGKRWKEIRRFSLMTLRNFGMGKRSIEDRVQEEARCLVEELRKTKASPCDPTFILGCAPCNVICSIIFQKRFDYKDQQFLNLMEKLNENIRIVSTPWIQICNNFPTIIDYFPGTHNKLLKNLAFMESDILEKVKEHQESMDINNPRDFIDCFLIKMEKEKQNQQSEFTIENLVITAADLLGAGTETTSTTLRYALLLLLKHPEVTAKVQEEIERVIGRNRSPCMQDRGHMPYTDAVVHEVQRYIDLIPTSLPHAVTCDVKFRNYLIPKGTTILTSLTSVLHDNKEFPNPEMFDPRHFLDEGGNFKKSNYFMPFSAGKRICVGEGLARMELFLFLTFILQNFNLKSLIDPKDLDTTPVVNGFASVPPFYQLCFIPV

One test concerns the target Nuclear receptor subfamily 1 group I member 2 (Homo sapiens) (UniProt O75469). The test is described as follows: CYP3A4 induction through human pregnane X receptor (PXR) by small molecules, qHTS assay (AID 1346984). Note: nearly all actives have a fitted effect of over 40% in size. Particulars: DPX-2 HepG2 PXR, CYP3A4-luciferin luminescence, 24 h; series mostly up to 46.1 µM; activation: at the top concentration. In a few lines: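 DPX-2 HepG2 cells carrying a PXR response element and CYP3A4-promoter luciferase construct, treated with compounds 24 hr at 37C. Then P450-Glo CYP3A4 Luciferin-IPA substrate (3uM final) for 3 hr at 37C, One-Glo added, luminescence read.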
Regarding `N[C@@H](CSSC[C@H](N)C(=O)O)C(=O)O`, the “activation” value is -5.69%.

Consider `Cc1nc(Nc2ncc(C(=O)Nc3c(C)cccc3Cl)s2)cc(N2CCN(CCO)CC2)n1`, for which the “activation” value is -28.6%.

Consider `CCCCOc1ccc(C(=O)CCN2CCCCC2)cc1`, for which the “activation” value was -1.54% [at 20.6 µM].

On to `COc1cccc(CCc2ccccc2OCC(CN(C)C)OC(=O)CCC(=O)O)c1` (stereo not given), for which the Potency was 12.6 µM (active).

`CC1=C(/C=C/C(C)=C/C=C/C(C)=C/C(=O)Nc2ccc(O)cc2)C(C)(C)CCC1`: the “activation” value is -4.29%.

Another test has the same target. Description: Human pregnane X receptor (PXR) activation by small molecules, qHTS assay (AID 1346985). Note: nearly all actives have a fitted effect of over 40% in size. The following applies: DPX-2 HepG2 CYP3A4-luciferase, 24 h; series mostly up to 38.3 µM; activation: at the top concentration. In a few lines: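 DPX-2 cells (HepG2 co-transfected with a PXR response element and a CYP3A4-promoter luciferase construct) were seeded at 2,000 per well, rested 5 hr at 37C, then exposed to DMSO-dissolved compounds for 24 hr. Activation was read as luciferase luminescence.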
(qHTS replaces the single test concentration by a dilution series.)
As to `N[C@@H](CSSC[C@H](N)C(=O)O)C(=O)O`, the “activation” value was 2.14%.

For `CNC(=O)c1cc(Oc2ccc(NC(=O)Nc3ccc(Cl)c(C(F)(F)F)c3)cc2)ccn1`, the “activation” value is -9.15%.

Turning to `COc1ccccc1OCCNCC(O)COc1cccc2[nH]c3ccccc3c12` (stereo not given), the Potency is 22.4 µM (active).

Consider `CCCCOc1ccc(C(=O)CCN2CCCCC2)cc1`, for which the “activation” value is 11.7% [at 17.1 µM].

For the molecule `CC1=C(/C=C/C(C)=C/C=C/C(C)=C/C(=O)Nc2ccc(O)cc2)C(C)(C)CCC1`, the “activation” value was 13.6%.

The target in a further test is Cytochrome P450 2D6 (Homo sapiens) (UniProt P10635). The test is described as follows: Cytochrome P450 Family 2 Subfamily D Member 6 (CYP2D6) small molecule antagonists: luciferase reporter qHTS assay (AID 1671196). Note: nearly all actives have a fitted effect of over 50% in size. The following applies: P450-Glo CYP2D6 enzyme assay, luciferin luminescence, 1 h; series mostly up to 115 µM; activity change, negative = inhibition: at the top concentration. The method in brief:
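Cell-free P450-Glo system: CYP2D6 with proluciferin substrate was pre-incubated with compound for 10 min, then reacted with NADPH regeneration for 1 h at room temperature. Luciferin product was detected after 20 min, and data were reported as relative luminescence units.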
Take `N[C@@H](CSSC[C@H](N)C(=O)O)C(=O)O`: the activity change, negative = inhibition is -4.15% [at 0.435 µM].

Turning to `Clc1cc(Cl)c(-c2c(Cl)c(Cl)cc(Cl)c2Cl)cc1Cl`, the “activity change, negative = inhibition” value was -10.2% [at 53 µM].

As for `CCCCCCCCCCCCOC(=O)c1cc(O)c(O)c(O)c1`, the Potency was 28.2 µM (active) and 31.7 µM (active).

As for `CCCC(C)CCC(C)=O` (stereo not given), the “activity change, negative = inhibition” value was 0.308%.

On to `COc1cc(C(=O)NS(=O)(=O)c2ccccc2C)ccc1Cc1cn(C)c2ccc(NC(=O)OC3CCCC3)cc12`, for which the “activity change, negative = inhibition” value is -0.233% [at 53 µM].

Turning to `C=C1C(C)(C)[C@@]2(Cl)C(Cl)[C@]1(Cl)C(Cl)(Cl)C2(Cl)Cl` (stereo not given in full), the Potency is 31.1 µM (active).

As for `CCCCCCCCCCCCCC[n+]1ccccc1`, the Potency was 1.78 µM (active).

For `COc1ccccc1C=O`, the “activity change, negative = inhibition” value was 1.2%.

In the case of `Brc1ccccc1-c1ccccc1`, the Potency is 75.4 µM (active).

As to `COC(=O)NCCC[Si](OC)(OC)OC`, the “activity change, negative = inhibition” value is -22.9%.

As to `O=C1OC(=O)c2cccc3cccc1c23`, the “activity change, negative = inhibition” value is -3.99%.

Regarding `CCN(CC)CCNc1ccc(CO)c2sc3ccccc3c(=O)c12`, the Potency is 3.47 µM (active).

Consider `Cc1cc(Nc2ccc(O)cc2)ccc1N`, for which the Potency is 39.8 µM (active).

For the molecule `C(=C/c1ccccc1)/c1ccccc1`, the “activity change, negative = inhibition” value was -10.7%.

In the case of `COc1ccccc1OCCNCC(O)COc1cccc2[nH]c3ccccc3c12` (stereo not given), the Potency is 1.55 µM (active).

Consider `Cc1nc(Nc2ncc(C(=O)Nc3c(C)cccc3Cl)s2)cc(N2CCN(CCO)CC2)n1`, for which the “activity change, negative = inhibition” value was -16.6% [at 53 µM].

`c1cc[nH]c1`: the “activity change, negative = inhibition” value was 1.26%.

As for `CCCCOc1ccc(C(=O)CCN2CCCCC2)cc1`, the Potency is 5.49 µM (active).

As to `NCCCCCCNCCCCCCN`, the Potency was 4.94 µM (active).

In the case of `CCN=C1C=CC(=C(c2ccc(N(CC)CC)cc2)c2ccc(N(CC)CC)cc2)c2ccccc21`, the Potency was 12.6 µM (active).

For `CCCCOC(=O)C(C)CC` (stereo not given), the “activity change, negative = inhibition” value is -3.61%.

As to `O=C[C@H](O)[C@H](O)[C@H](O)CO`, the “activity change, negative = inhibition” value is -0.0276%.

With `O=S(O)O`, the activity change, negative = inhibition is -20.2% [at 23.6 µM].

`CN(C)c1ccc(N=Nc2ccccc2C(=O)O)cc1`: the Potency is 39.9 µM (active).

With `CCCCCCOc1ccc(O)cc1`, the Potency was 79.6 µM (active).

Turning to `COc1cccc(O)c1`, the “activity change, negative = inhibition” value was -0.484%.

Turning to `COc1cccc(CCc2ccccc2OCC(CN(C)C)OC(=O)CCC(=O)O)c1` (stereo not given), the Potency is 0.692 µM (active).

With `CC1=C(/C=C/C(C)=C/C=C/C(C)=C/C(=O)Nc2ccc(O)cc2)C(C)(C)CCC1`, the Potency was 13.8 µM (active).

For the molecule `O=C1Nc2ccc(Cl)cc2[C@@](C#CC2CC2)(C(F)(F)F)O1`, the “activity change, negative = inhibition” value is -14.6% [at 53 µM].

For `CCCCCCCOC(=O)c1ccc(O)cc1`, the Potency was 71 µM (active).

With `CC1CCCCC1`, the “activity change, negative = inhibition” value is -4.51%.

The next test concerns the target Cytochrome P450 2C19 (Homo sapiens) (UniProt P33261). The test is described as follows: Cytochrome P450 Family 2 Subfamily C Member 19 (CYP2C19) small molecule antagonists: luciferase reporter qHTS assay (AID 1671197). Note: nearly all actives have a fitted effect of over 65% in size. The following applies: P450-Glo CYP2C19 enzyme, luciferin luminescence, 1 h; series mostly up to 115 µM; activity change, negative = inhibition: at the top concentration. The method in brief:
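P450-Glo CYP2C19 system: enzyme-substrate mix with compound 10 min at room temperature, then NADPH regeneration solution, 1 h at 37C. Proluciferin-to-luciferin conversion detected by luminescence after 20 min with detection reagent; ketoconazole as positive control.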
`N[C@@H](CSSC[C@H](N)C(=O)O)C(=O)O`: the activity change, negative = inhibition is -14.3% [at 0.435 µM].

With `Clc1cc(Cl)c(-c2c(Cl)c(Cl)cc(Cl)c2Cl)cc1Cl`, the “activity change, negative = inhibition” value was 25.2% [at 52.9 µM].

On to `CCCCCCCCCCCCOC(=O)c1cc(O)c(O)c(O)c1`, for which the Potency is 25.1 µM (active) and 20 µM (active).

Regarding `CCCC(C)CCC(C)=O` (stereo not given), the “activity change, negative = inhibition” value is 3.89%.

For the molecule `COc1cc(C(=O)NS(=O)(=O)c2ccccc2C)ccc1Cc1cn(C)c2ccc(NC(=O)OC3CCCC3)cc12`, the “activity change, negative = inhibition” value was 22.7% [at 52.9 µM].

For the molecule `C=C1C(C)(C)[C@@]2(Cl)C(Cl)[C@]1(Cl)C(Cl)(Cl)C2(Cl)Cl` (stereo not given in full), the Potency is 1.96 µM (active).

Take `CCCCCCC(C)OC(=O)COc1nc(F)c(Cl)c(N)c1Cl` (stereo not given): the Potency is 4.48 µM (active).

Regarding `COc1ccccc1C=O`, the “activity change, negative = inhibition” value was 10.3%.

Regarding `CNC(=O)c1cc(Oc2ccc(NC(=O)Nc3ccc(Cl)c(C(F)(F)F)c3)cc2)ccn1`, the Potency was 27.5 µM (active).

Turning to `COC(=O)NCCC[Si](OC)(OC)OC`, the “activity change, negative = inhibition” value is 4.83%.

For `O=C1OC(=O)c2cccc3cccc1c23`, the “activity change, negative = inhibition” value was -12.9%.

Consider `CCN(CC)CCNc1ccc(CO)c2sc3ccccc3c(=O)c12`, for which the “activity change, negative = inhibition” value is 14.4% [at 52.9 µM].

As for `CC(=O)OC(OC(C)=O)c1ccc([N+](=O)[O-])o1`, the Potency is 16.2 µM (active).

As to `Cc1cc(Nc2ccc(O)cc2)ccc1N`, the Potency is 19.9 µM (active).

Take `C(=C/c1ccccc1)/c1ccccc1`: the “activity change, negative = inhibition” value is -16.8%.

As to `COc1ccccc1OCCNCC(O)COc1cccc2[nH]c3ccccc3c12` (stereo not given), the Potency was 5.49 µM (active).

As to `c1cc[nH]c1`, the “activity change, negative = inhibition” value is 0.958%.

Regarding `NCCCCCCNCCCCCCN`, the “activity change, negative = inhibition” value was -8.46%.

For the molecule `CCN=C1C=CC(=C(c2ccc(N(CC)CC)cc2)c2ccc(N(CC)CC)cc2)c2ccccc21`, the Potency is 17.7 µM (active).

`O=C[C@H](O)[C@H](O)[C@H](O)CO`: the “activity change, negative = inhibition” value was 1.02%.

Regarding `O=S(O)O`, the activity change, negative = inhibition was 0.673% [at 23.6 µM].

With `CN(C)c1ccc(N=Nc2ccccc2C(=O)O)cc1`, the Potency is 35.6 µM (active).

Turning to `CCCCCCOc1ccc(O)cc1`, the Potency is 20 µM (active).

As to `COc1cccc(O)c1`, the “activity change, negative = inhibition” value was -27.7%.

Take `COc1cccc(CCc2ccccc2OCC(CN(C)C)OC(=O)CCC(=O)O)c1` (stereo not given): the Potency was 34.7 µM (active).

As to `CC1=C(/C=C/C(C)=C/C=C/C(C)=C/C(=O)Nc2ccc(O)cc2)C(C)(C)CCC1`, the Potency was 41 µM (active) and 27.5 µM (active).

With `O=C1Nc2ccc(Cl)cc2[C@@](C#CC2CC2)(C(F)(F)F)O1`, the Potency was 11 µM (active).

With `CCCCCCCOC(=O)c1ccc(O)cc1`, the Potency is 7.1 µM (active) and 20 µM (active).

On to `CC1CCCCC1`, for which the “activity change, negative = inhibition” value is -7.72%.
